# Test results reported in PubChem BioAssay (NCI).
# About 83,000 compounds went through this panel and 20% of them were active in at least one assay; those are over-represented in the sample as a whole.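 For each line, cells grew in 96-well plates with the test compound present at a single concentration for 48 hours.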 Values without a mark were called inactive. Calls of active or inactive are those of the source. Rule for the calls: active = growth percent below 10; inactive = the rest.
# System: HL-60(TB) leukemia
# Assay: NCI-60 one-dose screen, 48 h (100 = growth as untreated, 0 = no growth, -100 = all killed)
# Conditions: 10 µM unless noted
row,Compound,growth
1,Clc1ccc(Sc2nc(NC3CC3)nc(Sc3ccc(Cl)cc3)n2)cc1,60.9%
2,CCC(C)NCc1ccccc1 (configuration not stated),94.6%
3,Nc1ccc(-c2cccs2)cc1NC(=O)c1ccc(CCCC(=O)Nc2ccc(C3CC3N)cc2)cc1 (configuration not stated),66%
4,O[C@@H]1CCO[C@H](c2ccc3ccccc3c2)C1,102%
5,COC(=O)[C@H](CCCCNC(=O)OCc1ccccc1)NC(=O)[C@@H](NC(=O)Nc1cc(C(F)(F)F)cc(C(F)(F)F)c1)C(C)C,-9.21% [100 µM] (active)
6,COc1ccc(/C(C)=C(\c2ccc(OCCN3CCCCCC3)cc2)c2ccc(OC(=O)C3CCCCC3)cc2)cc1,-41.1% (active)
7,Oc1ccc(/C=C/c2ccc(O)cc2)cc1,43.6%
